# From PubChem BioAssay (EPA / NIEHS)
# Active and inactive are the calls of the source. The calls were made as follows: active = hit-call score of the fitted dose curve at least 0.9, where 1 is the maximum; inactive = score below 0.9.
# How the values were obtained:
# Details in all cases: mRNA level, 48 h; actives raise or lower the signal
# CYP2C9 (gene 1559) = test: LTEA_HepaRG_CYP2C9: Life Technologies and Expression Analysis (LTEA) Assay for CYP2C9 using HepaRG (AID 2283484)
# How it was run: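 HepaRG, 48 h dosing, 8-pt half-log series, top 100 uM, 0.5% DMSO vehicle. Read-out: CYP2C9 transcript by TaqMan qRT-PCR, housekeeping-normalized (ACTB/GAPDH/POLR2A). Gain or loss fitted vs DMSO baseline.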
# CYP2E1 (gene 1571) = test: LTEA_HepaRG_CYP2E1: Life Technologies and Expression Analysis (LTEA) Assay for CYP2E1 using HepaRG (AID 2283485)
# How it was run: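 Assay uses 48 h exposure of HepaRG hepatic cells, eight concentrations to 100 uM. Expression of CYP2E1 is quantified by TaqMan qRT-PCR with ACTB, GAPDH and POLR2A normalization; curves fitted in both directions relative to vehicle.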
# CYP4A11 (gene 1579) = test: LTEA_HepaRG_CYP4A11: Life Technologies and Expression Analysis (LTEA) Assay for CYP4A11 using HepaRG (AID 2283486)
# How it was run: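 Differentiated HepaRG cells, serum-free induction medium, exposed 48 h in duplicate to 8-point half-log series from 100 uM in 0.5% DMSO. CYP4A11 mRNA measured by qRT-PCR, normalized to ACTB, GAPDH, POLR2A; bidirectional fit versus DMSO.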
# [1] = read-out: DNA damage-inducible transcript 3 (DDIT3), DDIT3 (gene 1649); test: LTEA_HepaRG_DDIT3: Life Technologies and Expression Analysis (LTEA) Assay for DNA damage-inducible transcript 3 (DDIT3) using HepaRG (AID 2283488)
# How it was run: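 Eight-point concentration-response (100 uM highest, half-log dilutions) in HepaRG, 48 h, duplicate wells. Endpoint: qRT-PCR mRNA, normalized (ACTB, GAPDH, POLR2A), bidirectional fitting with DMSO as baseline.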
# [2] = read-out: Pro-epidermal growth factor (Homo sapiens) (UniProt P01133); test: LTEA_HepaRG_EGF: Life Technologies and Expression Analysis (LTEA) Assay for Epidermal growth factor (EGF) using HepaRG (AID 2283489)
# How it was run: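 Differentiated human HepaRG cells, plated 48 h then switched to serum-free induction medium, were exposed for 48 h to test chemicals (8-point half-log series, top 100 uM, 0.5% DMSO). EGF mRNA was quantified by qRT-PCR, normalized to ACTB, GAPDH, POLR2A.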
# [3] = read-out: Early growth response protein 1 (EGR1) transcription factor, EGR1 (gene 1958); test: LTEA_HepaRG_EGR1: Life Technologies and Expression Analysis (LTEA) Assay for Early growth response protein 1 (EGR1) transcription factor using HepaRG (AID 2283490)
# How it was run: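 HepaRG, 48 h exposure, 8-pt half-log series from 100 uM, 0.5% DMSO vehicle; EGR1 transcript by TaqMan qRT-PCR (Fluidigm array), housekeeping-normalized; bidirectional fit relative to DMSO baseline.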
# [4] = read-out: Ezrin (EZR), EZR (gene 7430); test: LTEA_HepaRG_EZR: Life Technologies and Expression Analysis (LTEA) Assay for Ezrin (EZR) using HepaRG (AID 2283491)
# How it was run: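 Differentiated human HepaRG cells, 48 h after plating, were exposed in serum-free induction medium for 48 hours to eight half-log concentrations up to 100 uM in 0.5% DMSO. EZR mRNA was measured by TaqMan qRT-PCR, normalized to ACTB, GAPDH and POLR2A, and fitted bidirectionally against DMSO.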
# CYP3A5 (gene 1577) = test: LTEA_HepaRG_CYP3A5: Life Technologies and Expression Analysis (LTEA) Assay for CYP3A5 using HepaRG (AID 2283493)
# How it was run: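 Readout was CYP3A5 mRNA by qRT-PCR. HepaRG cultures were exposed for 48 h in serum-free induction medium to chemicals at up to 100 uM, and responses were fitted in both directions relative to DMSO vehicle.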
# [5] = read-out: Fatty Acid-Binding Protein 1 (FABP1), FABP1 (gene 2168); test: LTEA_HepaRG_FABP1: Life Technologies and Expression Analysis (LTEA) Assay for Fatty Acid-Binding Protein 1 (FABP1) using HepaRG (AID 2283494)
# How it was run: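 qRT-PCR readout of FABP1 transcript (normalized to three housekeeping genes) after 48 h chemical exposure of HepaRG cells; eight concentrations, half-log steps, max 100 uM, 0.5% DMSO vehicle; gain or loss fitted relative to DMSO baseline.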
# [6] = read-out: Cytochrome P450 4A22 (Homo sapiens) (UniProt Q5TCH4); test: LTEA_HepaRG_CYP4A22: Life Technologies and Expression Analysis (LTEA) Assay for Cytochrome P450 4A22 (CYP4A22) using HepaRG (AID 2283495)
# How it was run: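 qRT-PCR of CYP4A22 mRNA (Fluidigm TaqMan, normalized to three housekeeping genes) after 48 h chemical exposure of HepaRG cells; 8-point half-log series, top 100 uM, 0.5% DMSO vehicle. Bidirectional curve fitting vs DMSO baseline.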
# [7] = read-out: Cytochrome P450 7A1 (Homo sapiens) (UniProt P22680); test: LTEA_HepaRG_CYP7A1: Life Technologies and Expression Analysis (LTEA) Assay for Cytochrome P450 7A1 (CYP7A1) using HepaRG (AID 2283496)
# How it was run: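 Using 0.5% DMSO as vehicle and baseline, chemicals were tested in duplicate over an 8-point range from 100 uM on HepaRG cells for 48 h; qRT-PCR signals were normalised to ACTB, GAPDH and POLR2A.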
# [8] = read-out: Glutathione S-Transferase (GSTA2), GSTA2 (gene 2939); test: LTEA_HepaRG_GSTA2: Life Technologies and Expression Analysis (LTEA) Assay for Glutathione S-Transferase (GSTA2) using HepaRG (AID 2283497)
# How it was run: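 qRT-PCR readout of GSTA2 transcript, normalized to three housekeeping genes, fitted bidirectionally against 0.5% DMSO baseline. Differentiated HepaRG cells received compound for 48 h at 8 concentrations (top 100 uM, half-log steps).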
# [9] = read-out: Glutamate-cysteine ligase catalytic (GCLC), GCLC (gene 2729); test: LTEA_HepaRG_GCLC: Life Technologies and Expression Analysis (LTEA) Assay for Glutamate-cysteine ligase catalytic (GCLC) using HepaRG (AID 2283498)
# How it was run: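 HepaRG, 48 h exposure, 8-pt half-log series from 100 uM, 0.5% DMSO vehicle; TaqMan qRT-PCR for GCLC mRNA, housekeeping-normalized; bidirectional curve fit vs DMSO baseline.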
# [10] = read-out: growth arrest and DNA damage 45 (GADD45G), GADD45G (gene 10912); test: LTEA_HepaRG_GADD45G: Life Technologies and Expression Analysis (LTEA) Assay for growth arrest and DNA damage 45 (GADD45G) using HepaRG (AID 2283499)
# How it was run: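 Differentiated human HepaRG cells in serum-free induction medium were exposed for 48 h to 8 half-log concentrations up to 100 uM in 0.5% DMSO, in duplicate. GADD45G mRNA was measured by TaqMan qRT-PCR, normalised to ACTB, GAPDH and POLR2A, and fitted bidirectionally against DMSO.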
# [11] = read-out: Glutamate-cysteine ligase regulatory (GCLM), GCLM (gene 2730); test: LTEA_HepaRG_GCLM: Life Technologies and Expression Analysis (LTEA) Assay for Glutamate-cysteine ligase regulatory (GCLM) using HepaRG (AID 2283500)
# How it was run: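 In this multiplexed HepaRG gene-expression assay, GCLM mRNA change after 48 h treatment (8 concentrations, max 100 uM) was scored against DMSO by bidirectional curve fitting.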
# [12] = read-out: Glutathione S-transferase M3 (GSTM3), GSTM3 (gene 2947); test: LTEA_HepaRG_GSTM3: Life Technologies and Expression Analysis (LTEA) Assay for Glutathione S-transferase M3 (GSTM3) using HepaRG (AID 2283501)
# How it was run: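 Differentiated HepaRG cells in serum-free induction medium were exposed in duplicate for 48 h to 8 half-log concentrations up to 100 uM in 0.5% DMSO. GSTM3 mRNA was measured by TaqMan qRT-PCR, normalized to ACTB/GAPDH/POLR2A, and fitted bidirectionally versus DMSO.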
# [13] = read-out: Heat shock 70 kDa protein 1 (HSPA1A), gene 3303; test: LTEA_HepaRG_HSPA1A: Life Technologies and Expression Analysis (LTEA) Assay for Heat shock 70 kDa protein 1 (HSPA1A) using HepaRG (AID 2283502)
# How it was run: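 An oxidative-stress marker readout: HepaRG cells treated 48 h in duplicate with an eight-point series (highest 100 uM) had HSPA1A mRNA quantified by TaqMan qRT-PCR. Activity was fitted in both directions using 0.5% DMSO as baseline.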
compound,measurement,setting,value
Nc1nc(Cl)nc2c1ncn2[C@H]1C[C@H](O)[C@@H](CO)O1,AC50,CYP2C9 (gene 1559),1070 nM (active)
same,AC50,CYP2E1 (gene 1571),879 nM (active)
same,AC50,CYP4A11 (gene 1579),1410 nM (active)
same,outcome,[1],inactive
same,outcome,[2],inactive
same,AC50,[3],272 nM (active)
same,outcome,[4],inactive
same,AC50,CYP3A5 (gene 1577),481 nM (active)
same,AC50,[5],1330 nM (active)
same,AC50,[6],5920 nM (active)
same,AC50,[7],1200 nM (active)
same,AC50,[8],1760 nM (active)
same,AC50,[9],1240 nM (active)
same,AC50,[10],5750 nM (active)
same,outcome,[11],inactive
same,outcome,[12],inactive
same,outcome,[13],inactive
Cn1cnc2c1c(=O)[nH]c(=O)n2C,outcome,[1],inactive
same,outcome,[2],inactive
same,outcome,[3],inactive
same,outcome,[4],inactive
same,outcome,[5],inactive
same,outcome,[8],inactive
same,outcome,[9],inactive
same,outcome,[10],inactive
same,outcome,[11],inactive
same,outcome,[12],inactive
same,outcome,[13],inactive
